Assay results taken from the supplement of paper PMC11732987, “Enantioselective OTUD7B fragment discovery through chemoproteomics screening and high-throughput optimisation” (Communications Chemistry, 2025).

Key:
Test in all cases: log2 ratio of Biotin-Ahx-Ub-VS probe labelling (fragment/DMSO); higher = less target engagement (more negative = stronger competition), active = hit call of the paper (q ≤ 0.05, log2 ratio ≤ -1)
Conditions in all cases: compound concentration: 200 uM; treatment time: 3 h
[1] = molecular target: USP34 (UniProt Q70CQ2)
In short: (§1)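 Labelled DUBs from HEK293T lysate were NeutrAvidin-enriched, digested with LysC and trypsin, and run by diaPASEF LC-MS/MS. Before that, each 495 µg sample in Tris/CHAPS/IGEPAL buffer with protease inhibitors was treated in triplicate with fragment at 200 µM or vehicle for 3 h, then with Biotin-Ahx-Ub-VS at 0.5 µM final for 1 h. Values are average log2 ratios of fragment over vehicle by unpaired t-test, based on global-median-normalised Spectronaut label-free quantities from proteins with ≥2 unique peptides.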

[2] = molecular target: T1, USP36 (UniProt Q9P275)
T1 sequence (whole entry): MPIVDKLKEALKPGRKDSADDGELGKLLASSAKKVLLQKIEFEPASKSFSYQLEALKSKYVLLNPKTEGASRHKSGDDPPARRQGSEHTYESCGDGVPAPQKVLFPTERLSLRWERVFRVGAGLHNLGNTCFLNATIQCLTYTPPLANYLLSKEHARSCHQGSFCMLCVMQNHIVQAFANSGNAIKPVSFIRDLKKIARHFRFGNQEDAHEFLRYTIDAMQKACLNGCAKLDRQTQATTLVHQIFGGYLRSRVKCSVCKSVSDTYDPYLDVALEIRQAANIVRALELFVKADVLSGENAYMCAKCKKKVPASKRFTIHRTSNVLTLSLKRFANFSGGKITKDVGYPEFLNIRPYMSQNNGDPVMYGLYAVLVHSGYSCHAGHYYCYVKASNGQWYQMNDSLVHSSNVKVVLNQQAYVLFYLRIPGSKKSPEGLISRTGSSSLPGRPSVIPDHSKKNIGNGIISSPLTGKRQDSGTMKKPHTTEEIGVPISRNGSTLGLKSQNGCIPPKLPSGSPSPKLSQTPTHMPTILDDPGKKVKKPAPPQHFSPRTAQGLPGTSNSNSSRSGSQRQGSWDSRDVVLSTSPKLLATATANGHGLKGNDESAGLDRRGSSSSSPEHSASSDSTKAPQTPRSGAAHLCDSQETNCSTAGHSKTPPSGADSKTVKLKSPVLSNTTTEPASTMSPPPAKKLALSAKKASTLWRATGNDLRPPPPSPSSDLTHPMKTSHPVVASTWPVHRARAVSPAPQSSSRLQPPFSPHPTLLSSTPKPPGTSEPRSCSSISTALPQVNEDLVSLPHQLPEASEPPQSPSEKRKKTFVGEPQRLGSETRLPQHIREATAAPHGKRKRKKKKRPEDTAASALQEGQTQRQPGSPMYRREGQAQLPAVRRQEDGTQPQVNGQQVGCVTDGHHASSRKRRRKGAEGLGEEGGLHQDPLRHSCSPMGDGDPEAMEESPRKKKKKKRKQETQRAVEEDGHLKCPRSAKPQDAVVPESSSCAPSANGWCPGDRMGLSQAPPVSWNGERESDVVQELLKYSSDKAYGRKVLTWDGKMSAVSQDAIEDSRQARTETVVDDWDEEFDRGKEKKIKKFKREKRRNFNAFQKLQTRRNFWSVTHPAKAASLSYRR
In short: as §1

[3] = molecular target: T2, USP38 (UniProt Q8NB14)
T2 sequence (whole entry): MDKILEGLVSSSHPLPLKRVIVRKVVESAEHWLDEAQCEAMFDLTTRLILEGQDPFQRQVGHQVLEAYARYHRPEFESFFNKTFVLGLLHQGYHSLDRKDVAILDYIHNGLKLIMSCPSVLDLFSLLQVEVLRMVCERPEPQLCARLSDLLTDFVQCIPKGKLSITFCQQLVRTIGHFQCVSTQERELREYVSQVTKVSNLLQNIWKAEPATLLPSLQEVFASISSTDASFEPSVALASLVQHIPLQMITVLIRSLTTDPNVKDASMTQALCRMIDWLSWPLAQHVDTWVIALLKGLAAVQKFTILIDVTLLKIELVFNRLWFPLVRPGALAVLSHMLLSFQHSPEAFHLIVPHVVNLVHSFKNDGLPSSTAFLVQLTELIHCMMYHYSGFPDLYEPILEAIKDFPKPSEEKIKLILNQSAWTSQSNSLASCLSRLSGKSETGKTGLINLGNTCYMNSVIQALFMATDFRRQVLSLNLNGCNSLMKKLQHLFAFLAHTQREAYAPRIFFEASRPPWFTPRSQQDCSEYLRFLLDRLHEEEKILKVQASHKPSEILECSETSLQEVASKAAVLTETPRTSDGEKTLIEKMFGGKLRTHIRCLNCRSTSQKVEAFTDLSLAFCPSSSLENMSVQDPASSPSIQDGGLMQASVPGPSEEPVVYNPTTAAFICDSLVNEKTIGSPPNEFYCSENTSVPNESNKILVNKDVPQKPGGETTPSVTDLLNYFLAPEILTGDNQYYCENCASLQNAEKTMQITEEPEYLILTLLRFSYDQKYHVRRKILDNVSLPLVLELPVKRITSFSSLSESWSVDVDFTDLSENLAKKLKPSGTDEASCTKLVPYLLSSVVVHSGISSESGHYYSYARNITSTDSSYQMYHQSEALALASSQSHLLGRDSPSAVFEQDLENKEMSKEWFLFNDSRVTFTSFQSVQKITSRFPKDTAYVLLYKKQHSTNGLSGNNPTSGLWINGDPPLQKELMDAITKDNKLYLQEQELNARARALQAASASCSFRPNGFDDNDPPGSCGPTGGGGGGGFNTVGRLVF
In short: as §1

[4] = molecular target: T3, USP39 (UniProt Q53GS9)
T3 sequence (whole entry): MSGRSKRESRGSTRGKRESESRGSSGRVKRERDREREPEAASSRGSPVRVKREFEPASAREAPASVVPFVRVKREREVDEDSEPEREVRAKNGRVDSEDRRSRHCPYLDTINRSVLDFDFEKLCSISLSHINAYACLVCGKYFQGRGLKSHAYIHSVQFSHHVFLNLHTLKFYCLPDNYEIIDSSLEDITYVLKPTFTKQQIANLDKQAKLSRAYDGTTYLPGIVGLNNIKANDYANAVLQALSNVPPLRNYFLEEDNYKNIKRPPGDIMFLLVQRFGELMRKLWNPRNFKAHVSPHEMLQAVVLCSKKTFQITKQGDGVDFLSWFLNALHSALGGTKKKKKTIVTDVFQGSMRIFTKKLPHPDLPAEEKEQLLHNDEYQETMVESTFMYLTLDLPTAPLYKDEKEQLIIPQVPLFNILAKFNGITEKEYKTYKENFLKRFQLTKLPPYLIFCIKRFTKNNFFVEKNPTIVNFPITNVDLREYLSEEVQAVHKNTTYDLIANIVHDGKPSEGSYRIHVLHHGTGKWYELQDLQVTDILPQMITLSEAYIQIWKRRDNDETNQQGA
In short: as §1

[5] = molecular target: T4, USP4 (UniProt Q13107)
T4 sequence (whole entry): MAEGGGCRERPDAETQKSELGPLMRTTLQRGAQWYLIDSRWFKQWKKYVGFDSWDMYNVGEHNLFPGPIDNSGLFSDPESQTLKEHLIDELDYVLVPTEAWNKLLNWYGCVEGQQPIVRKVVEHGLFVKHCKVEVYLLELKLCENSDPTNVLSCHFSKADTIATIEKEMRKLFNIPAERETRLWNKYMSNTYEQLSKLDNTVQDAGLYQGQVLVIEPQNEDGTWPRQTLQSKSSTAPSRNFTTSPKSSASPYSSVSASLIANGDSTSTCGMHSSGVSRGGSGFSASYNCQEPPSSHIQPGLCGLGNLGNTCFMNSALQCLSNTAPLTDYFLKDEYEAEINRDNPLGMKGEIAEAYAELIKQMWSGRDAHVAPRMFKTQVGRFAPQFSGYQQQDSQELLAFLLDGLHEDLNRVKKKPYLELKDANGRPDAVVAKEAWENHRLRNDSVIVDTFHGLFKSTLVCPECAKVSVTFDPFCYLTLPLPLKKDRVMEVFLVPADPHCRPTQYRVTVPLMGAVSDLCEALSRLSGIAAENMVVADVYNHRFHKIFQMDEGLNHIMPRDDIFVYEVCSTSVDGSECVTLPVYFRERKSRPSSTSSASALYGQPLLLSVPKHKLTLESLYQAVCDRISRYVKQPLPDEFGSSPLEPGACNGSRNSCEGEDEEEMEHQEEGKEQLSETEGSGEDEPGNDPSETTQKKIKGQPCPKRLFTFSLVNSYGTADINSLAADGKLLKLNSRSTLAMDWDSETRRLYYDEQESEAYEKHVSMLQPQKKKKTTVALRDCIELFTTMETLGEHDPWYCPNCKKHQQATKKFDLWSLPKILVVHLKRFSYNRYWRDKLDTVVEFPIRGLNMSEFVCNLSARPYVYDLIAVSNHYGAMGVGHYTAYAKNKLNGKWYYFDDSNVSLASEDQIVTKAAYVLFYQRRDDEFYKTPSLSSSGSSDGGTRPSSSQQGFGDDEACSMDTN
In short: as §1

Measured: log2 ratio of Biotin-Ahx-Ub-VS probe labelling

USP34, sequence (Q70CQ2 whole entry, the tested form may be a part): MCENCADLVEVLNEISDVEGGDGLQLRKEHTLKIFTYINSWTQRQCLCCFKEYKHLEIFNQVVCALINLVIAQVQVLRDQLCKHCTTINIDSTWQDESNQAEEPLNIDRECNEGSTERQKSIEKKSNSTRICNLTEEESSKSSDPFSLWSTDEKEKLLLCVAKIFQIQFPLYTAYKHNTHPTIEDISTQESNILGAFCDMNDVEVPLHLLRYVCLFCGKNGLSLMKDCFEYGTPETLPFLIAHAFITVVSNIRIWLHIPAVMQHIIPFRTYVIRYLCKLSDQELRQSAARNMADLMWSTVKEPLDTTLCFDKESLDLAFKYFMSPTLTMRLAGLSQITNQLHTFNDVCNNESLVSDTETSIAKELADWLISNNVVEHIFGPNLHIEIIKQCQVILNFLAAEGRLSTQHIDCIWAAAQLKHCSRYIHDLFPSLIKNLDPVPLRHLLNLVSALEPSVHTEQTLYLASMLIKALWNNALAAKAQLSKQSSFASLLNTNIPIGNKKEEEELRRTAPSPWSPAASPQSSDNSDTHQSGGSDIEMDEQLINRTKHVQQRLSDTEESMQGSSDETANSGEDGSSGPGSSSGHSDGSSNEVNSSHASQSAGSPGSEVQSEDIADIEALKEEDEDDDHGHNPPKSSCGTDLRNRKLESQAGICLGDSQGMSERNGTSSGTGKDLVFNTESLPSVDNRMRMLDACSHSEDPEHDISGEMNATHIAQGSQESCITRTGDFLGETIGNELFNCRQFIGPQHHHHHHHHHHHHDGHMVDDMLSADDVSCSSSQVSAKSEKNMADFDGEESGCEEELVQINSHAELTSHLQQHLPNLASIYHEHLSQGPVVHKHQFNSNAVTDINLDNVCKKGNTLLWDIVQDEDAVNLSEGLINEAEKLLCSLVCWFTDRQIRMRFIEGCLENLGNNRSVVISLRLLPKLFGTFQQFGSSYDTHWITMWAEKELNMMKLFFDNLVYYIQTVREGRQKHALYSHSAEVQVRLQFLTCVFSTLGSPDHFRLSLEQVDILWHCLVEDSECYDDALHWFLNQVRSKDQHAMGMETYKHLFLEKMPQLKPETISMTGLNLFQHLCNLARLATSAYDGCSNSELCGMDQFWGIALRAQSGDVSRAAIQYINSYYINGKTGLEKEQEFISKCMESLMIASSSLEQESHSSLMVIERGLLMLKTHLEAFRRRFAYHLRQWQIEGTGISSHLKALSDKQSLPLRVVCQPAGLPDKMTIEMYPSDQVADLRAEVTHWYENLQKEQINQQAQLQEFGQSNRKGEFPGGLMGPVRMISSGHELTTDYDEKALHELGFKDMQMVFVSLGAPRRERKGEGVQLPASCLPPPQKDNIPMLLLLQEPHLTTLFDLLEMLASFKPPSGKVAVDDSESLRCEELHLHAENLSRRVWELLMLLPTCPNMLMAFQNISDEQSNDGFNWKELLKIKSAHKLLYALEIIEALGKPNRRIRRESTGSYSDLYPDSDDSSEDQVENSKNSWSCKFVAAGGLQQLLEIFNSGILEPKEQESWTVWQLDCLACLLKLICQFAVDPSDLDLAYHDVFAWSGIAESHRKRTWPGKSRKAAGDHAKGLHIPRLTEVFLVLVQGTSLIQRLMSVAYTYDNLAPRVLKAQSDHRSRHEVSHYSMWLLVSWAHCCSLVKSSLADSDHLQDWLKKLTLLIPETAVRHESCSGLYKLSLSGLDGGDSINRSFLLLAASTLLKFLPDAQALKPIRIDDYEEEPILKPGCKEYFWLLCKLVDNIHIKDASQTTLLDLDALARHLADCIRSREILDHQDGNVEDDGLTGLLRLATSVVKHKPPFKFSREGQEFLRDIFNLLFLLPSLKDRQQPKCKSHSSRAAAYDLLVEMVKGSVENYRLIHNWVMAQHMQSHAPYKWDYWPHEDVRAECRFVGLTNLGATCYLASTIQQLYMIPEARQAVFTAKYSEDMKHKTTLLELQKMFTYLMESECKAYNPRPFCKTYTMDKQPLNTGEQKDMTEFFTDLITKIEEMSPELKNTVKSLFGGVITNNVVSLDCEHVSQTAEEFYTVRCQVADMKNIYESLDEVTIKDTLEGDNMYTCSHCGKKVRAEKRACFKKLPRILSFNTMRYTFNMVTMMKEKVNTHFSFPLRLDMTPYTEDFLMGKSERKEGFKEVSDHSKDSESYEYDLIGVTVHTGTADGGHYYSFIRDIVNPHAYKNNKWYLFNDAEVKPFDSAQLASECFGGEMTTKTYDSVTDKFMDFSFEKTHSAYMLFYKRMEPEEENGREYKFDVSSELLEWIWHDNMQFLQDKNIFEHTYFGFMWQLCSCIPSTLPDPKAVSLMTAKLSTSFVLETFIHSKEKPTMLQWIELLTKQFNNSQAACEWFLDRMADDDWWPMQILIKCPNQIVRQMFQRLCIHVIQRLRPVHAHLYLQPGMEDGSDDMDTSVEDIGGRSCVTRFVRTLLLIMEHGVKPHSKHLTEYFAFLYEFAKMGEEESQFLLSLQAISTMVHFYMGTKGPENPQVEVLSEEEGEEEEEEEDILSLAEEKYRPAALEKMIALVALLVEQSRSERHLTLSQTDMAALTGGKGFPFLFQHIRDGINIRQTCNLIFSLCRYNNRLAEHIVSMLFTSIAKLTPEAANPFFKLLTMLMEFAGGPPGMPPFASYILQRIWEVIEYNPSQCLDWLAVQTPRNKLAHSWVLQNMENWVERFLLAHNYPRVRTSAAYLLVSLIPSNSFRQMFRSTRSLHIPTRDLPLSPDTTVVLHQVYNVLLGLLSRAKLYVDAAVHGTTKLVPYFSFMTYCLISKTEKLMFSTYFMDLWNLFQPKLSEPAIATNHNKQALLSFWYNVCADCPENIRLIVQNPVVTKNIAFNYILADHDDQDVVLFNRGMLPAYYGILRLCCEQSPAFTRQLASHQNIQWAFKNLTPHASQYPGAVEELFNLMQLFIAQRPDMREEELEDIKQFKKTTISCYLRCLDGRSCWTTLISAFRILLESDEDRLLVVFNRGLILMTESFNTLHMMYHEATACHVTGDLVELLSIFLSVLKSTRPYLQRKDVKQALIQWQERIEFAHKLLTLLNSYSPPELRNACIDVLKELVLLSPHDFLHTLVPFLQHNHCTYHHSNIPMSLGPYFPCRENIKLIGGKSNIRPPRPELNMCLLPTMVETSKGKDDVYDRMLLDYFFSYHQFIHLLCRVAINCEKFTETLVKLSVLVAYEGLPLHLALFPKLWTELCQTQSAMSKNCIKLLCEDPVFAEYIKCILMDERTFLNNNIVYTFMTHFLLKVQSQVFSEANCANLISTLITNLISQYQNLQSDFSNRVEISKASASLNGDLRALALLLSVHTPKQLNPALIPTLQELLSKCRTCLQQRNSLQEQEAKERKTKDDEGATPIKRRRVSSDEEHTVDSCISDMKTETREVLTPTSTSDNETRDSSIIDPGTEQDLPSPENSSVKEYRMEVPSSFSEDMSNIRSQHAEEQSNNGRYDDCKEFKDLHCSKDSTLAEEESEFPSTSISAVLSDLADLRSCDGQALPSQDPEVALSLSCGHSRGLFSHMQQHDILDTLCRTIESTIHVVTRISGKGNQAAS

O=C(CCl)N1CCC(=C(F)CO)C1
inactive: [1] 0.0842 | [2] -0.125 | [3] 0.0909 | [4] 0.212 | [5] 0.218
